Source: the supplement of paper PMC10849652
Targets with a hit are over-represented here; the source holds about 8,800 in all. About 0.5% of all pairs of compound and target were hits. A number with no mark means an inactive call.

Tests used:
Experiment in all cases: log2 fold change, soluble protein after heating vs DMSO (PISA); higher = thermal stabilisation; K562 lysate, 10 uM; active = over 0.2 and 3.5 SD of the protein, either way, in both replicates (recomputed)
[1] = compound: C#Cc1cccc(Nc2ncnc3cc(OCCOC)c(OCCOC)cc23)c1 [erlotinib]
Summary of the method: (§1)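 Thermal stability, expressed as log-two fold change relative to solvent controls, is given from duplicates. Crude K562 extract in PBS pH 7.4 with 1 mM MgCl2, at 1 mg/mL protein, was treated with 10 μM compound for 30 min and heated in aliquots for 3 min across 48°C-58°C. After pooling, adjustment to 0.5% NP-40 at 4°C and centrifugation at 21,000xg for 90 min, supernatant protein was measured by TMTpro 16plex LC-MS/MS with channel sums equalised.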

[2] = compound: C/C(=N\NC(=O)C1=CC(=CC=C1)S(=O)(=O)N2CCOCC2)/C3=C(C=CC(=C3)Cl)O
Summary of the method: as §1

[3] = compound: C1=CC(=CC=C1C2=NC3=C(N2)C=C(C=C3)C(=O)N)OC4=CC=C(C=C4)Cl
Summary of the method: as §1

[4] = compound: C1=CC2=C(C=CC(=C2)/C=C\3/C(=O)NC(=NCC4=CC=CS4)S3)N=C1
Summary of the method: as §1

[5] = compound: C1=CC2=NC=CN=C2C=C1/C=C/3\C(=O)NC(=O)S3
Summary of the method: as §1

[6] = compound: C1=CC=C(C=C1)C2=NC(=C(N2)C3=CC=NC=C3)C4=CC(=C(C=C4)Cl)O
Summary of the method: as §1

[7] = compound: C1=CC=C2C(=C1)C3=NNC4=CC=CC(=C43)C2=O
Summary of the method: as §1

[8] = compound: C1CCN(C1)C(=O)NC2=CC=CC(=C2)NC3=NC=C(C(=N3)NCCC4=CN=CN4)Br
Summary of the method: as §1

[9] = compound: C1CN(CCC1(CC2=CC=C(C=C2)Cl)N)C3=NC=NC4=C3C=CN4
Summary of the method: as §1

[10] = compound: C1COCCN1CCN2C3=CC=CC=C3N=C2NC(=O)C4=CC(=CC=C4)[N+](=O)[O-] [IRAK-1-4 Inhibitor I]
Summary of the method: as §1

Sequence of UniProt Q5HYI8 (Q5HYI8 whole entry, looked up): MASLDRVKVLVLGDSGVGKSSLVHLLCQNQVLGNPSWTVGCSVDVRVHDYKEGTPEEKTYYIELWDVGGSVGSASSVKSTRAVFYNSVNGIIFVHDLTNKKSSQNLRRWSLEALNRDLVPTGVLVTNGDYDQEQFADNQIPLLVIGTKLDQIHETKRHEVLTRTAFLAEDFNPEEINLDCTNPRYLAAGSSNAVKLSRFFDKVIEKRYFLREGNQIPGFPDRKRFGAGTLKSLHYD
Sequence of UniProt P78406 (P78406 whole entry, looked up): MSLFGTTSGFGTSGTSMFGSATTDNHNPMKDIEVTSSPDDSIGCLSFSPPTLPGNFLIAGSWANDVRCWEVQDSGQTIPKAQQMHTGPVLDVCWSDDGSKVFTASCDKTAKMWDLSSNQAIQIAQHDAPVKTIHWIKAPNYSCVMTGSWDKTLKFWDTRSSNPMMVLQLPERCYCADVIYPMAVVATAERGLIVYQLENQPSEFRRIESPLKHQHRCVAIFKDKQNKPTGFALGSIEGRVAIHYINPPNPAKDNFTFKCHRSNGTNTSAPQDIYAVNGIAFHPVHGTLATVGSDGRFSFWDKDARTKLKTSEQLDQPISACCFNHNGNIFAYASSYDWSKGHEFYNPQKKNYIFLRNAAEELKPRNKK
Sequence of UniProt P35241 (P35241 whole entry, looked up): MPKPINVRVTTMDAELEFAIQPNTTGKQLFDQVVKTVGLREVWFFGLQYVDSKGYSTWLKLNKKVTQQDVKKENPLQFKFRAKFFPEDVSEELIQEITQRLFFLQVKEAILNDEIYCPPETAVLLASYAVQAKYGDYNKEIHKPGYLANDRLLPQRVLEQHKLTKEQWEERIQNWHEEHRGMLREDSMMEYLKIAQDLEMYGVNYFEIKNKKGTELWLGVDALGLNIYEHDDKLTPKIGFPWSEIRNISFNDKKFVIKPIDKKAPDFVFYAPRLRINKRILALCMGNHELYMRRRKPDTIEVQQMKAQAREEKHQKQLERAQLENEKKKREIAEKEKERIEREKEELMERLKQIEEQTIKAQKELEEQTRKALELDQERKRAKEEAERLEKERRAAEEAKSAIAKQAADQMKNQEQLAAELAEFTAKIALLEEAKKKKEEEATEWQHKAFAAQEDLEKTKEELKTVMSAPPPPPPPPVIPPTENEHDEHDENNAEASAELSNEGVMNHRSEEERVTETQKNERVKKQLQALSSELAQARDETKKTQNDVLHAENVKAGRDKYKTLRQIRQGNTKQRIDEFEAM
Sequence of UniProt Q8WZA2 (Q8WZA2 whole entry, looked up): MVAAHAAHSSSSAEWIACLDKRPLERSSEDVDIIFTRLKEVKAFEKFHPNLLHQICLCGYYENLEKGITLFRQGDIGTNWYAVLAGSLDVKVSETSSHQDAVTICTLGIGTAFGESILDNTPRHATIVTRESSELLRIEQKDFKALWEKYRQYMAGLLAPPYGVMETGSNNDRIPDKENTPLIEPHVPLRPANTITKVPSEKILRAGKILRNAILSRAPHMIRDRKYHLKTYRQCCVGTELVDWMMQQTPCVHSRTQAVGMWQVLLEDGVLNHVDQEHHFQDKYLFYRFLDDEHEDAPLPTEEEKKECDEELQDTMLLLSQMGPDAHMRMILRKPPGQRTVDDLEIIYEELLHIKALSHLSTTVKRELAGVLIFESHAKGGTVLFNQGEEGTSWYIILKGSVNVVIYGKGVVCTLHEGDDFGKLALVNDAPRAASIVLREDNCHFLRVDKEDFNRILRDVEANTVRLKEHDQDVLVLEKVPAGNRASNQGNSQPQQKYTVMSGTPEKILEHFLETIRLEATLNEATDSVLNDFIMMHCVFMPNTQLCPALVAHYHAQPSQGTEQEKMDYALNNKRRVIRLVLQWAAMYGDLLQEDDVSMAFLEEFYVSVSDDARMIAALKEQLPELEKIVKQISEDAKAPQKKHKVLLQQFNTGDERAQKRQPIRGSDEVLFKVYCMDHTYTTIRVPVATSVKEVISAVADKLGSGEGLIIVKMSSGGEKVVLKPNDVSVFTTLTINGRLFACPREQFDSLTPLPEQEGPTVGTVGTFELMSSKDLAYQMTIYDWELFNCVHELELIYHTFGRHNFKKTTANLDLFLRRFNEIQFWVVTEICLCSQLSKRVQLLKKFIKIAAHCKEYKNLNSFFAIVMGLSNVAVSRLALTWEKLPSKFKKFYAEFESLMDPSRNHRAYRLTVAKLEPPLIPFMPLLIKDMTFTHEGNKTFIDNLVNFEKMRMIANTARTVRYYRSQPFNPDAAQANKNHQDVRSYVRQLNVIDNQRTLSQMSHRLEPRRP
Sequence of UniProt Q92878 (Q92878 whole entry, looked up): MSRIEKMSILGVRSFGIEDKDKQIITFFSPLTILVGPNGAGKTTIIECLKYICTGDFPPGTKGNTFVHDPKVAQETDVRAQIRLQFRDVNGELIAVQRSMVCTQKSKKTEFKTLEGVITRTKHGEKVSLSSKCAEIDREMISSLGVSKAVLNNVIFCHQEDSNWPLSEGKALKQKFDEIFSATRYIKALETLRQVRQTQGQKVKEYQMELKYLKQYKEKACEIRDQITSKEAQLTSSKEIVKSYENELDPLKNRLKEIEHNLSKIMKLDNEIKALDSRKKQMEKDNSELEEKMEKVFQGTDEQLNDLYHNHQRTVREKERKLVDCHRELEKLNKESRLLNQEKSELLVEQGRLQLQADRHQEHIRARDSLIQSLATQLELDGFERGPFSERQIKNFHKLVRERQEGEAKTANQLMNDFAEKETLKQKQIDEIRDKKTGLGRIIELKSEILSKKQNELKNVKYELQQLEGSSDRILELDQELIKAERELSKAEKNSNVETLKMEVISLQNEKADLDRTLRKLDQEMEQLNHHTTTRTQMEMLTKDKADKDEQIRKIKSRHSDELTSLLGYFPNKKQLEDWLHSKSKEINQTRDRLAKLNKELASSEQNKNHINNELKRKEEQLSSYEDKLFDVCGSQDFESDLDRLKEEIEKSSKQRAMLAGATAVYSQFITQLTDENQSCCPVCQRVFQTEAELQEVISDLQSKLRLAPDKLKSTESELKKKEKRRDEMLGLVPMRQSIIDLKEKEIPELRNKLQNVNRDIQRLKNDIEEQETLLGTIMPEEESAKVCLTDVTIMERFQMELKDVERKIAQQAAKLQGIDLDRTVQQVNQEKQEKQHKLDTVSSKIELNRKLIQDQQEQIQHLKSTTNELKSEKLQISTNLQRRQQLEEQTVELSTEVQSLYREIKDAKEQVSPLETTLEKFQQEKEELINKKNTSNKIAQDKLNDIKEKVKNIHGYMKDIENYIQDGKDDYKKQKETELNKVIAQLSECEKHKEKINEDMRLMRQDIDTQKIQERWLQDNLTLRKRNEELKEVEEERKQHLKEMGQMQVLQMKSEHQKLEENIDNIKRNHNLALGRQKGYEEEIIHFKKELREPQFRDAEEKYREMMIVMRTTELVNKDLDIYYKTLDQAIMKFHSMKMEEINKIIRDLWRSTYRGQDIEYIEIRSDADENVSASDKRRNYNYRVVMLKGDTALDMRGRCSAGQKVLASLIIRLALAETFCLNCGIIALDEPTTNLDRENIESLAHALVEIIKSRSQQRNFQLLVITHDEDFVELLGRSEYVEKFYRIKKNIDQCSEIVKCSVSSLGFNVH
Sequence of UniProt Q9BWH6 (Q9BWH6 whole entry, looked up): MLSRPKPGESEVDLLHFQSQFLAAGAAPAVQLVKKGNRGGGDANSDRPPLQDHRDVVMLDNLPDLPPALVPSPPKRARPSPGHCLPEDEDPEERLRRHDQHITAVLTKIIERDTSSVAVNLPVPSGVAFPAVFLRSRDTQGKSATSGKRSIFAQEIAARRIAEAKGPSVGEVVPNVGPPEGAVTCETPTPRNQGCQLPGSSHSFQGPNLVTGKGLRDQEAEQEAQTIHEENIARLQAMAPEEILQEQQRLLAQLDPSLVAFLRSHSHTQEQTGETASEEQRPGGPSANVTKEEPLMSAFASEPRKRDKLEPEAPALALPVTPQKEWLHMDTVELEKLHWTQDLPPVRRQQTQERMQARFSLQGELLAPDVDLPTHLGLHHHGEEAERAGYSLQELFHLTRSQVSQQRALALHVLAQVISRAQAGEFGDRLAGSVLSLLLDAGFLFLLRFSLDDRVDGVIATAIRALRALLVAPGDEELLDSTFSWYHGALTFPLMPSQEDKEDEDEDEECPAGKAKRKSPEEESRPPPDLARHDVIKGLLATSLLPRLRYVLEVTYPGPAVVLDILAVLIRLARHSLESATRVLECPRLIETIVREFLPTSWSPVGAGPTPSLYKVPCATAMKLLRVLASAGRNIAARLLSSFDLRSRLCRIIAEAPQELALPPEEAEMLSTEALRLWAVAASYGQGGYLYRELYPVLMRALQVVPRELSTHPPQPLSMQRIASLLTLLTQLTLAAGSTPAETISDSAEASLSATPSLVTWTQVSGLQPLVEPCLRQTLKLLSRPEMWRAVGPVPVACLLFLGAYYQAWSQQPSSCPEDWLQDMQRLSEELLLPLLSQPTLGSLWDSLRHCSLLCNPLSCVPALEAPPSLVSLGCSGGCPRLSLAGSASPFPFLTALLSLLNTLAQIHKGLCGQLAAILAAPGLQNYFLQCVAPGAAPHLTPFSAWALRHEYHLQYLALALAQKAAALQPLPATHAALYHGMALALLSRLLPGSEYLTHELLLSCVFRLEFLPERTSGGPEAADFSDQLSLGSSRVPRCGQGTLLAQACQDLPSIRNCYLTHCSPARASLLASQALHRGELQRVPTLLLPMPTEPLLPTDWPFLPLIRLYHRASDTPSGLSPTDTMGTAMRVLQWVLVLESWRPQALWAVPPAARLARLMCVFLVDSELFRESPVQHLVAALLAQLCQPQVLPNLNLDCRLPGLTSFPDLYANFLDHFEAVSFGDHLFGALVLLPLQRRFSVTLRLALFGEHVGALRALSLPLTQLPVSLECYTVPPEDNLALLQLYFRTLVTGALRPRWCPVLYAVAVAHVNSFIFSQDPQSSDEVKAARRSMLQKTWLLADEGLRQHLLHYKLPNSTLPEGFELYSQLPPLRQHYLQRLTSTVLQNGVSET

Target | log2 fold change [1] | log2 fold change [2] | log2 fold change [3] | log2 fold change [4] | log2 fold change [5] | log2 fold change [6] | log2 fold change [7] | log2 fold change [8] | log2 fold change [9] | log2 fold change [10]
RABL3 (UniProt Q5HYI8) | 0.706 (active) | -0.019 | -0.025 | 0.011 | 0.008 | 0.96 (active) | -0.041 | 0.015 | 0.017 | 0.48
RNF123 (UniProt Q5XPI4) | 0.058 | 0.016 | -0.008 | 0.029 | 0.019 | -0.015 | -0.035 | -0.005 | 0.044 | -0.019
RAP1B (UniProt P61224) | -0.017 | -0.085 | 0.024 | 0.016 | -0.031 | 0.006 | -0.014 | -0.033 | -0.004 | 0.014
RPL31 (UniProt P62899) | -0.018 | -0.097 | -0.03 | -0.01 | 0.001 | 0 | 0.038 | 0.043 | -0.039 | 0.026
RCOR3 isoform 3 (UniProt Q9P2K3) | -0.033 | 0.025 | 0.022 | 0.009 | -0.006 | -0.017 | -0.012 | -0.02 | -0.015 | -0.015
SEC13 isoform 3 (UniProt P55735) | 0.032 | 0.02 | 0.009 | -0.019 | 0 | -0.001 | -0.033 | -0.019 | 0.006 | -0.028
RECQL4 (UniProt O94761) | -0.041 | 0.023 | -0.025 | 0.195 | -0.081 | 0.018 | -0.039 | -0.035 | 0.013 | 0.015
RPAP1 (UniProt Q9BWH6) | 0.05 | -0.078 | 0.019 | 0.016 | 0.007 | -0.028 | 0.001 | -0.001 | 0.02 | 0.005
RECQL5 (UniProt O94762) | 0.046 | -0.093 | 0.282 | 0.083 | 0.005 | -0.002 | 0.012 | -0.062 | 0.036 | 0.006
RHOA (UniProt P61586) | 0.001 | -0.093 | 0.049 | -0.093 | -0.09 | 0.064 | 0.038 | -0.022 | 0.039 | -0.022
RAE1 (UniProt P78406) | 0.045 | -0.036 | 0.014 | 0.046 | 0.012 | -0.021 | -0.007 | -0.019 | 0.033 | -0.024
RPN2 (UniProt P04844) | 0 | 0.014 | -0.055 | 0.022 | 0.021 | 0 | -0.049 | -0.007 | 0.006 | 0.007
RBM42 (UniProt Q9BTD8) | -0.034 | -0.161 | 0.073 | -0.062 | -0.018 | -0.009 | -0.05 | -0.017 | -0.014 | 0.049
RBM22 (UniProt Q9NW64) | 0.028 | -0.005 | 0.025 | -0.07 | 0.013 | -0.034 | -0.021 | -0.02 | 0.009 | 0.018
SEC16A isoform 5 (UniProt O15027) | 0.006 | -0.019 | 0.025 | -0.016 | -0.031 | -0.038 | -0.085 | -0.022 | 0.002 | -0.005
RDX (UniProt P35241) | -0.013 | 0.017 | 0.014 | -0.023 | -0.032 | 0.018 | -0.009 | 0.012 | -0.025 | 0.006
RPS18 (UniProt P62269) | -0.021 | -0.088 | -0.007 | -0.006 | -0.004 | -0.012 | -0.007 | 0.005 | 0.004 | 0.047
RBM8A (UniProt Q9Y5S9) | -0.061 | 0.035 | -0.002 | 0.069 | -0.042 | 0.029 | 0.093 | 0.086 | -0.076 | -0.059
RNF168 (UniProt Q8IYW5) | -0.018 | -0.023 | 0.001 | -0.081 | 0.037 | -0.007 | -0.114 | -0.311 (active) | 0.053 | 0.008
RAPGEF4 (UniProt Q8WZA2) | 0.181 | 0.057 | 0.049 | -0.016 | -0.019 | -0.092 | -0.195 | -0.043 | 0.12 | 0.184
SEH1L isoform 1 (UniProt Q96EE3) | -0.008 | 0.082 | -0.001 | -0.023 | 0.014 | -0.015 | -0.012 | -0.025 | 0.026 | 0.031
RAD50 isoform 2 (UniProt Q92878) | -0.009 | -0.007 | 0.019 | 0.006 | -0.014 | -0.023 | -0.039 | 0.005 | -0.01 | -0.054
SESN2 (UniProt P58004) | 0.043 | 0.102 | -0.007 | -0.017 | 0.023 | -0.037 | -0.07 | 0.051 | -0.014 | -0.048
RAB3IL1 (UniProt E9PK89) | -0.016 | -0.075 | 0.124 | 0.013 | -0.048 | -0.04 | 0.093 | -0.034 | -0.12 | 0.109
RPL8 (UniProt P62917) | 0.001 | -0.307 | -0.024 | -0.025 | -0.026 | 0.007 | 0.109 | 0.019 | -0.085 | -0.005
SEC24D isoform 2 (UniProt O94855) | 0.016 | 0.04 | 0.012 | 0.008 | 0.032 | 0.022 | 0.001 | -0.013 | 0.004 | -0.002
RPL37A (UniProt P61513) | -0.012 | -0.067 | -0.006 | -0.011 | -0.03 | 0.03 | 0.064 | 0.039 | -0.035 | -0.023
SCO2 (UniProt O43819) | 0.055 | -0.09 | 0.057 | 0.023 | -0.017 | 0.085 | 0.035 | 0.014 | 0.041 | -0.015
R3HCC1 (UniProt Q9Y3T6) | -0.015 | -0.118 | 0.055 | 0.074 | -0.086 | 0.071 | -0.008 | 0.006 | -0.016 | -0.044
